Compound activity from PubChem BioAssay.
LDHA block – inhibitors of human lactate dehydrogenase A; activity change, % (values are at about 110 or 230 µM); P00338; actives 0.15% (n = 480,000); purified LDHA, NADH/diaphorase-resazurin fluorescence; active compounds read low; in the data active = activity change below about -30%; inconclusive = mostly about -25% to -30%
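Remaining NADH was detected by diaphorase (0.133 mg/mL) converting 37 µM resazurin to fluorescent resorufin, read at 0 and 20 minutes. The preceding 5-minute room-temperature reaction used 2 nM LDHA, 0.2 mM sodium pyruvate and 0.06 mM NADH at pH 7.4.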
RORg inh – inhibitors of mouse ROR gamma transcriptional activity. P51450. Drosophila S2 Gal4-RORgamma UAS-luciferase reporter, 20 h. Potency, µM (highest dose often 53.6 µM), usual class: inhibitors. actives 5.4% (n = 310,000). AID 2551; also: nearly all actives have a fitted effect of over 60% in size
Target sequence (P51450 whole entry, looked up, the tested form may be a part): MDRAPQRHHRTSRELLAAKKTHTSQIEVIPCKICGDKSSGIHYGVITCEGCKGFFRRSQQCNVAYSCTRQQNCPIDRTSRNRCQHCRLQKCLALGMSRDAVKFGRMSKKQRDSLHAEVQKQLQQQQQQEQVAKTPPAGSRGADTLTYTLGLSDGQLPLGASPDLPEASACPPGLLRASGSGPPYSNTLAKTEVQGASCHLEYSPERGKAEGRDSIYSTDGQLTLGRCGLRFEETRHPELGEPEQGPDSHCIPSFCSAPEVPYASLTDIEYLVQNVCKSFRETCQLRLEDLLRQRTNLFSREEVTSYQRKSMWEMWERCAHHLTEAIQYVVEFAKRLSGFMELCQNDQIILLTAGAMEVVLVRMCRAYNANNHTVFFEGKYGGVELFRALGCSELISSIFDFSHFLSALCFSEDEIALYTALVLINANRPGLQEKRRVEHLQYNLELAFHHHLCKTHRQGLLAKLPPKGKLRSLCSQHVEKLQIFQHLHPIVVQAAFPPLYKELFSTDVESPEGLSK
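Compounds are pin-transferred onto Drosophila Schneider cells expressing a copper-inducible Gal4–ROR gamma transactivation domain fusion. After 1 hr, copper sulfate is added to 700 uM final; luciferase is read 20 hr later.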
DT40 TDP1 no CPT – qHTS for Inhibitors of human tyrosyl-DNA phosphodiesterase 1 (TDP1): qHTS in cells in absence of CPT | DT40 Tdp1-/- hTDP1 cells, no CPT, ATP luminescence, 48 h | Potency, µM (doses to about 46.2 µM), most hits filed as inhibitors | actives 15% (n = 420,000) | AID 686978, 2013; also: nearly all actives have a fitted effect of over 55% in size
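Growth kinetics read by CellTiter-Glo luminescence after ≥48 hr at 37 °C. Cells: DT40 Tdp1-/- stably carrying human TDP1, 400 per well, compound exposure in the absence of CPT (DMSO vehicle).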
Gal4-VP16 FLuc – counter-screen for ROR gamma inhibitors: Gal4-VP16 reporter | AID 2546 | Potency, µM (doses to about 53.6 µM), usual class: inhibitors | Drosophila S2 Gal4-VP16 UAS-luciferase, luminescence, 20 h | actives 3.5% (n = 310,000);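 also: Gal4-VP16 expression switched on by copper sulfate through the metallothionein promoter; nearly all actives have a fitted effect of over 50% in size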
TDP1 cell CPT – growth inhibition of DT40 Tdp1-/-;hTDP1 cells with camptothecin (screen for TDP1 inhibitors). chicken DT40 Tdp1-/-;hTDP1 cells + 20 nM CPT, ATP luminescence, 48 h. Potency, µM (top dose mostly 46.2 µM), actives largely listed as inhibitors. actives 12% (n = 420,000); also: nearly all actives have a fitted effect of over 55% in size
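Chicken DT40 Tdp1-/- cells stably complemented with human TDP1 were seeded at 400 cells/well in medium containing 20 nM camptothecin, exposed to pin-transferred compounds, and grown at 37 °C for at least 48 hr. Viability was read as ATP luminescence.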
IL-1B inflam inh – blocks inflammasome-driven IL-1 beta release; THP-1 LPS/ATP IL-1B secretion, AlphaLISA, 16 h; active compounds read low; activity change, % at 57.5 µM; actives 4.7% (n = 360,000); AID 743279; in the data active = activity change below about -50%; inconclusive = mostly about -30% to -49%
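Secreted IL-1B measured by AlphaLISA bead assay after 16 h compound exposure of THP-1 cells; compounds (final up to 57.5 uM) added 1 h before LPS (250 ng/mL) and ATP (1.25 mM) stimulation; lower signal means less secretion.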
Hits are given with their value; n = inactive; u = inconclusive; x = no result shown; ! = not active in a repeat. The list is not random: actives were taken first. Their share in the collection is about 18%. Unless noted, calls follow the shape of the dose curve; as a rule, active = well fitted curve in the direction sought with a large enough effect; inconclusive = small, poorly fitted or top-dose-only effect, or another doubt; inactive = no such curve, though single readings can be large; an effect the other way counts as inactive or inconclusive.

SMILES	LDHA block	RORg inh	DT40 TDP1 no CPT	Gal4-VP16 FLuc	TDP1 cell CPT	IL-1B inflam inh
Cc1ccc(S(=O)(=O)c2nc(-c3ccccc3)oc2N2CCCCCC2)cc1	n	x	21µM	x	23µM	x
O=C(NNC1=C(C(=O)C(F)(F)F)CCC1)c1ccc(Cl)cc1	n	11µM	u	u	u	n
CCC(=O)N(CC(=O)Nc1sc(C)c(C)c1C(N)=O)Cc1ccc(F)cc1	n	n	15µM	n	21µM	n
CCOC(=O)C(C(=O)OCC)c1c([N+](=O)[O-])c(=O)n2c3c(cccc13)CCC2	n	n	21µM	n	u	n
CC1c2cc3c(cc2CCN1S(=O)(=O)c1ccc(Cl)c(C(F)(F)F)c1)OCCCO3 (stereo unspecified)	n	x	x	x	x	x
O=C(/C=C\c1ccc2c(c1)OCO2)CC1(O)C(=O)Nc2ccccc21 (stereo unspecified)	n	n	u	n	u	-101
CC(C)CCCC(C)NC(=S)NN (stereo unspecified)	n	x	x	x	x	x
CCC(=O)N1c2ccc(S(=O)(=O)N3CCN(c4ccccc4)CC3)cc2CC1C (stereo unspecified)	n	x	u	x	u	x
Cc1cc(Cl)ccc1NC(=S)Nc1cccnc1	n	12.6µM	n	u	n	n
Cc1cccc(C(=O)N/N=C2/CC(=O)CC(C)(C)C2)c1	n	x	x	x	x	x
Cc1ccc(-c2csc3ncn(CC(=O)c4cc(C)n(C)c4C)c(=O)c23)s1	n	x	x	x	x	x
COc1ccc2ccccc2c1/C=N\NC(=O)c1cccnc1	n	x	n	x	n	n
CSCCC(NS(=O)(=O)c1ccc(C)cc1)C(=O)NC1CCCCCC1 (stereo unspecified)	n	x	21µM	x	u	n
O=C(Nc1ncn(Cc2cccc(Cl)c2)n1)c1ccn(COc2ccc(Cl)cc2)n1	n	x	x	x	x	x
CC(=O)Nc1cccc(C(=O)NCc2nc(C)cs2)c1	n	x	x	x	x	x
Cc1ccc(OCCCCn2c(CCNC(=O)C3CCCCC3)nc3ccccc32)cc1	n	x	16µM	x	u	x
COC(=O)C1=C(C)OC(N)=C(C#N)C1c1ccc2c(c1)OCO2 (stereo unspecified)	n	x	x	x	x	x
COCCNC(=O)c1cc2c(c(-c3cccc(-c4cc5ccccc5o4)c3)n1)[C@@H](CCO)N(S(=O)C(C)(C)C)C2 (stereo partly specified)	n	x	u	x	16µM	n
Cc1cc(OC(C)C(=O)Nc2ccc3nsnc3c2)cc(C)c1Cl (stereo unspecified)	n	x	x	x	x	x
Cc1ccccc1OCC(O)Cn1c(NCCc2ccccc2)nc2c1c(=O)[nH]c(=O)n2C (stereo unspecified)	n	x	x	x	x	x
COC(C[C@H]1O[C@H]1C(=O)[C@@H](C)OCc1ccccc1)OC	n	x	u	x	10µM	n
Cc1ccc(C(=O)N2CCC(Cc3ccccc3)CC2)cc1[N+](=O)[O-]	n	u	u	n	u	n
O=C(O)CNC(=O)C1CCOCC1	n	x	x	x	x	x
C=CCn1c(COc2ccccc2)nnc1SCc1ccc(C#N)cc1	n	n	u	n	u	n
Cc1cc(C)c2c(c1)c1nnc(SCCN3CCCCC3)nc1n2C	n	n	21µM	n	u	-72
SMILES	LDHA block	RORg inh	DT40 TDP1 no CPT	Gal4-VP16 FLuc	TDP1 cell CPT	IL-1B inflam inh
C=CCn1cc(C(=O)NCc2ccco2)c(=O)c2cc(S(=O)(=O)N3CCCCCC3)ccc21	n	u	u	n	20.6µM	u
COc1ccc(Br)cc1-c1nc2c(c(=O)[nH]c(=O)n2Cc2ccccc2)n1C	n	n	u	u	n	n
Cc1ccc(C)c(-c2ccc(C(=O)O)o2)c1	x	13µM	x	n	x	x
COc1cccc(NC(=O)c2oc3ccc(S(=O)(=O)N4CCOCC4)cc3c2C)c1	n	u	13µM	n	14.6µM!	n
CC(=O)N1CCC(N(CCCOC(C)C)C(=O)Nc2ccc(Cl)cc2)CC1	n	x	n	x	n	n
Oc1cccc(-c2csc(C(O)(c3ccccc3)C(F)(F)F)n2)c1 (stereo unspecified)	n	x	u	x	u	n
COc1ccc(-c2cnnn2-c2ccc(NC(=O)c3ccccc3OC)cc2)cc1	n	x	u	x	21µM	x
O=C(Nc1ccc(-c2cn3ccccc3n2)cc1)c1ccc(Cl)cc1	n	n	9.2µM	n	23µM	n
S=C(Nc1ccc(Cl)cc1Cl)NC1CCCCC1	n	u	u	0.89µM	u	n
O=C(COC(=O)/C=C/C(=O)N1CCN(c2ccccc2)CC1)NC(c1ccccc1)c1ccccc1	n	u	u	u	u	-54.4
CC(C)Cn1cc(NC(=O)N2CCN(c3cccc(C(F)(F)F)c3)CC2)c2ccccc2c1=O	n	x	16.4µM	x	14.6µM	x
Cc1ccc(CCNC(=O)c2ccc(CSCc3ccccc3Cl)o2)cc1	n	x	u	x	u	x
COc1ccc(/C=N/NC(=S)Nc2ccccc2)cc1COc1ccc(F)cc1	n	0.35µM	n	0.89µM	n	n
CCCCN(CC)C(=O)c1ccc2nc(C)c(C)nc2c1	n	x	x	x	x	x
COc1ccc(C(=O)NC(=S)N2CCOCC2)cc1OC	n	11.2µM	n	u	n	n
Cc1c(C2CCN(CCc3ccccc3)CC2)noc1-c1ccc(Cl)cc1	x	n	9.2µM	u	12µM	x
Cn1cnnc1SC/C(O)=C(\C#N)c1nc2ccccc2[nH]1	n	n	n	n	n	n
CC(C)NC(=O)CCC(=O)c1ccc2c(c1)OCCO2	n	x	x	x	x	x
O=C(/C=C/c1cccc(F)c1)c1cccc(N2CCOCC2)c1	n	x	x	x	x	x
O=C(NCC(c1cccs1)N1CCOCC1)c1cccc([N+](=O)[O-])c1 (stereo unspecified)	n	n	n	n	n	n
COC(=O)C(C)Oc1cc2oc(=O)cc(C)c2cc1Cl (stereo unspecified)	n	x	x	x	x	x
O=C(Nc1nc(-c2cccs2)cs1)c1ccc(S(=O)(=O)N2CCCC2)cc1	n	n	u	n	u	-72
O=C(O)c1ccc(CNCc2cccc(Br)c2)cc1	n	x	x	x	x	x
C[C@]12CCC(=O)C[C@@H]1CC[C@@H]1[C@@H]2CC[C@]2(C)C=CC[C@@H]12	n	n	u	n	n	n
Cc1cc(C)c(NC(=O)Cn2c(=O)n(Cc3ccc4c(c3)OCO4)c(=O)c3ccc(C(=O)NC4CCCCC4)cc32)c(C)c1	n	x	n	x	n	x
N#C/C(=C\C=C\c1ccccc1[N+](=O)[O-])C(=O)NCc1ccccc1	n	14µM	6.5µM	u	4.6µM	-102
COCCn1nnnc1C(c1ccc(OC)cc1OC)N1CCN(c2ccccc2)CC1 (stereo unspecified)	n	n	n	n	n	n
Cc1cc(=O)oc2cc(OCc3nc(-c4cccc(Cl)c4)no3)ccc12	n	x	x	x	x	x
COc1cc(C(=O)N/C(=C\c2cn(C)c3ccccc23)C(=O)NCCO)cc(OC)c1OC	n	x	x	x	x	x
COc1ccc(OC)c(/C=C2\SC(N3CCCC(C)C3)=NC2=O)c1 (stereo unspecified)	n	n	21µM	n	16µM	-59
